The nature of assay [1]: Cell Viability - LYMP2-024 (AID 988).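 Also: plate controls were DMSO only for no effect and 92 µM tetraoctylammonium bromide for full effect; nearly all actives have a fitted effect of over 60% in size.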 Summed up:
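qHTS cytotoxicity, human lymphoblastoid line, complete medium; 24 h cpd treatment, 37 C; CellTiter-Glo ATP luminescence readout; tetraoctylammonium bromide positive control; AC50 via Hill fit.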

Assay [2] in a line: Cell Viability - LYMP2-026 (AID 989). Also: % is scaled to controls: 0 for no effect and ±100 for the full control effect; nearly all actives have a fitted effect of over 50% in size. Summed up: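 Cells are seeded at 2500 per well and held 5 hr at 37 C. Compounds are added in concentration series for 24 hr, then CellTiter-Glo reagent is applied and luminescence read.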
A short description of assay [3]: Cell Viability - LYMP1-002 - Assay at 24 hr (AID 993). Also: % is scaled to controls: 0 for no effect and ±100 for the full control effect. Summed up:
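Acute toxicity is measured as concentration-dependent loss of cellular ATP in a human lymphoblastoid line (Coriell LYMP1-002) after 24 h treatment in complete medium. ATP is quantified by luciferase luminescence and AC50 derived by Hill modelling.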

The nature of assay [4]: Cell Viability - LYMP1-002 - Assay at 40 hr (AID 994).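 Also: 0% = DMSO only and full inhibition = 92 µM tetraoctylammonium bromide; nearly all actives have a fitted effect of over 60% in size.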 Summed up: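 Cells are plated at 2500 per well and rested 5 hr at 37 C. Compounds are added and incubated 40 hr at 37 C. CellTiter-Glo reagent is added for 30 min at room temperature before luminescence is read.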
Assay [5] is described as follows: qHTS Assay for Identification of Small Molecule Inducers of Hypoxia Response (AID 2120; active = well fitted curve in the direction sought with a large enough effect in the signal ratio, with a control signal flat, not every such curve was filed as active; the % refers to the signal ratio; also: 0% is about no effect). Summed up: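 Cell-based qHTS for reporter induction: hypoxia response element controlled beta-lactamase in ME-180 cells. Compounds incubated 17 h at 37 degrees C; activity from blue/green (460/530 nm) ratio, inducers ranked by AC50.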
(In general: Quantitative high-throughput screening tests each substance at several concentrations.)

Assay [6] is described as follows: Cell Viability - LYMP2-020 (AID 986).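 Also: plate controls were DMSO only for no effect and tetraoctylammonium bromide at 92 µM for full effect; nearly all actives have a fitted effect of over 55% in size.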 Summed up: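 Seed 2500 cells per well and incubate 5 hr at 37 C. Add compounds at a concentration series and incubate 24 hr at 37 C. Add CellTiter-Glo, wait 30 min at RT, read luminescence, and fit a Hill curve for AC50.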
Assay [7] in a line: Cell Viability - LYMP2-022 (AID 987).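 Also: 0% = DMSO alone and full effect = tetraoctylammonium bromide at 92 µM; nearly all actives have a fitted effect of over 55% in size.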 The procedure, abridged:
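Cells were seeded at 2500 per well, rested 5 hr at 37 C, and treated with titrated compounds for 24 hr at 37 C. Cellular ATP was then quantified by luciferase luminescence, and AC50 values were derived from Hill-modelled concentration-response curves.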

The nature of assay [8]: qHTS Assay for Lipid Storage Modulators (AID 1519; calls by dose curve). Particulars: Drosophila S3 cells, BODIPY lipid droplet/cell ratio, laser cytometry, cells loaded with oleic acid; for activity change, negative = inhibition: at 57.5 µM (top of the series). Summed up: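 Cells seeded at 5,000 per well were treated with compounds over a concentration series and loaded with oleic acid (400 uM, as added). Lipid droplet fluorescence (488 nm excitation, 500-530 nm channel) was read by laser-scanning cytometry and normalized to 20 uM Triacsin C.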

In assay [9] the target is Alpha-galactosidase A (Homo sapiens) (UniProt P06280). In words: Counterscreen for Glucocerebrosidase Inhibitors: qHTS Assay for Human alpha-Galactosidase at pH 4.5 (AID 992). Also: 0% is about no effect. Summed up:
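Steps: enzyme (2 nM final), then compound across 0.7 nM to 77 uM, then 80 uM fluorogenic galactopyranoside substrate; incubate 20 min at room temperature; quench at pH 10; measure fluorescence at 365/440 nm.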
On the technique in general: A counterscreen serves to expose hits that act by an unwanted route or on another target.

For assay [10], the target named is alpha-glucosidase (Oryza sativa, rice) (UniProt Q653V4). In words: Counterscreen for Glucocerebrosidase Inhibitors: qHTS Assay for Rice alpha-Glucosidase at pH 5.0 (AID 997).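 Also: 0% = full activity with enzyme and -100% = basal without enzyme.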 The procedure, abridged: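 Endpoint fluorogenic assay at pH 5.0: compounds (0.7 nM to 77 uM) titrated against 4 nM rice enzyme and 400 uM 4-MU-alpha-glucoside for 20 min at room temperature; NaOH/glycine stop, read ex 365/em 440 nm, Hill-fitted AC50.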

The nature of assay [11]: Validation of Assay for Modulators of Lamin A Splicing (AID 1459; active = well fitted curve in the direction sought with a large enough effect in the signal ratio; the % refers to the signal ratio;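 also: cells exposed to compound for two days before reading; 0% is about no effect; ratio rise marks activators and ratio drop marks inhibitors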). The procedure, abridged: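 S3 HeLa cells stably expressing a lamin A-EGFP splicing minigene and DsRed2 were seeded at 600 cells/well in Opti-MEM with 2% FBS, pin-dosed, and incubated 48 hrs at 37 °C, 5% CO2. Laser-scanning cytometry (488 nm) gave GFP/RFP total intensity ratio.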
The target in assay [12] is DNA repair nuclease/redox regulator APEX1 (Homo sapiens) (UniProt P27695). In words: qHTS Validation Assay for Inhibitors of the Human Apurinic/apyrimidinic Endonuclease 1 (APE1) (AID 1705;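 also: TAMRA fluorescence gain over two minutes as APE1 cuts a quenched THF abasic duplex; % is scaled to controls: 0 for no effect and ±100 for the full control effect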). The procedure, abridged: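 Human APE1 was preincubated with compound for 15 min at room temperature, then 50 nM (final) THF-abasic double-stranded DNA substrate bearing 5'-TAMRA and 3'-BHQ-2 was added. Incision-driven fluorescence rise (ex 525/em 598 nm) was read kinetically.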
Chain of DNA repair nuclease/redox regulator APEX1 (Homo sapiens) (P27695 whole entry, looked up): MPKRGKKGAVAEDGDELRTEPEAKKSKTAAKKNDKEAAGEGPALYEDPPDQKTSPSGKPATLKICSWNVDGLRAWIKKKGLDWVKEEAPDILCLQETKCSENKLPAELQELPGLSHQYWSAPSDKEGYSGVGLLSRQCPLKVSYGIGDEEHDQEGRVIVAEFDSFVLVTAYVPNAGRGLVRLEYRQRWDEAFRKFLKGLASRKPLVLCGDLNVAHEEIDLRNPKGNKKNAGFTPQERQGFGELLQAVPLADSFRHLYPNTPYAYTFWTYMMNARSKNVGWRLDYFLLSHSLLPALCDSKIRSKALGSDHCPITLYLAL

Assay [13] addresses Endonuclease 4 (Escherichia coli (strain K12)) (UniProt P0A6C1). In words: Counterscreen for APE1 Inhibitors: qHTS Validation Assay for Inhibitors of Endonuclease IV (AID 1708). Also: % is scaled to controls: 0 for no effect and ±100 for the full control effect. Summed up: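 Conditions: 2 nM enzyme, 50 nM TAMRA/BHQ-2 substrate, pH 7.5 Tris buffer with 2 mM MgCl2, RT. Compound preincubation 15 min; readout three fluorescence reads 60 s apart, third-minus-first.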

Assay [14] can be described thus: qHTS Assay for Modulators of Human Peripheral Myelin Protein 22 (PMP22) Expression/Activity (AID 1967; active = well fitted curve in the direction sought with a large enough effect in the signal ratio; the % refers to the signal ratio;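 also: 0% = untreated cells and 100% end not stated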). Summed up:
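MSC80 mouse Schwann cells stably carrying Pmp22 promoter–green click beetle luciferase plus EF-alpha–red luciferase control were dosed for 24h at 37 °C. Dual-colour luminescence was filter-overlap corrected; %Activity came from green/red ratio versus untreated cells.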

The target in assay [15] is Ferritin light chain (Equus caballus) (UniProt P02791). In words: qHTS Validation Assay for Identification of Novel General Anesthetics (AID 2323). Also: % is scaled to controls: 0 for no effect and ±100 for the full control effect. Summed up: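 Competitive displacement of profluorescent 1-aminoanthracene (1-AMA, 50% saturated solution in PBS) from 10 uM horse-spleen apoferritin. Compounds incubated 10 min at room temperature; fluorescence read at 380 nm excitation/535 nm emission, normalized to free 1-AMA and complex, fitted with four-parameter Hill equation.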
Chain of Ferritin light chain (Equus caballus) (P02791 2-175 limits assumed): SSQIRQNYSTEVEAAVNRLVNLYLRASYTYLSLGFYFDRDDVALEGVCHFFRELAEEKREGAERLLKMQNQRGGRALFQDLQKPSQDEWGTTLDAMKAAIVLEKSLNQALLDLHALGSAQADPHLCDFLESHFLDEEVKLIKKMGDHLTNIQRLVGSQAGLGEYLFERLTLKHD

Assay [16] has as its target ATP-dependent DNA helicase Q1 (Homo sapiens) (UniProt P46063). In words: qHTS Validation Assay for Inhibitors of RecQ-Like Dna Helicase 1 (RECQ1) (AID 2353).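 Also: plate controls were DMSO vehicle for no effect and enzyme-free control for full effect.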 Summed up: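 RECQ1T1 50 nM; forked duplex (20 bp + 30-nt ss tails) 200 nM, ATP 2 mM final; pH 8.0, 2 mM MgCl2, 2.5 ug/ml poly(dI-dC); 15 min compound preincubation; discontinuous kinetic read over 2 h at RT.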
A short description of assay [17]: Cytometric Cell-Based qHTS for Inhibitors of the mTORC1 Signaling Pathway in MEF (Tsc2-/-, p53-/-) Cells (AID 2660).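 Also: percent of cells above a phospho-rpS6 to PI ratio cutoff in each well; plate controls were DMSO for no effect and rapamycin for full effect.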 The procedure, abridged: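 Tsc2-/-, p53-/- MEFs (empty vector) exposed to compound 24 h at 37 C, fixed, stained with Alexa-488 anti-phospho-rpS6 Ser235/236 and propidium iodide. Acumen laser scanning; phospho-S6/PI ratio thresholded against 7.5 nM rapamycin, reported as % positive cells.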

Assay [18] can be described thus: High Content Imaging Cell-Based qHTS for Inhibitors of the mTORC1 Signaling Pathway in MEF (Tsc2-/-, p53-/-) Cells (AID 2666).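 Also: percent of cells scored positive for phospho-rpS6 Ser235/236 immunostaining by imaging.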 Particulars: at 38.3 µM (top of the series). Summed up:
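MEF Tsc2-/- p53-/- (empty vector), DMEM/10% FBS; cpd 24 h 37 °C; PFA fix, Alexa-488 p-rpS6 S235/236 Ab, Hoechst; imaged; rapamycin-defined inhibition; % positive cells/well.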

Assay [19] can be described thus: High Content Imaging Cell-Based qHTS for Inhibitors of the mTORC1 Signaling Pathway in MEF Cells (AID 2667).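 Also: Tsc2-/- p53-/- MEFs stably re-expressing wild-type Tsc2 exposed 24 h; plate controls were DMSO wells for no effect and rapamycin control wells for full effect.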 The procedure, abridged:
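Read-out is the share of phospho-rpS6-positive cells per well, from Hoechst-normalized Alexa-488 Ser235/236 staining imaged on IN Cell. Cells: WT Tsc2-expressing Tsc2-/-, p53-/- MEFs exposed to compound for 24 hrs.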

Assay [20] deals with RecQ-like DNA helicase BLM (Homo sapiens) (UniProt P54132). In words: qHTS Validation Assay for Inhibitors of Bloom's syndrome helicase (BLM) (AID 2364).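 Also: plate controls were DMSO vehicle for no effect and enzyme-free control for full effect.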 The procedure, abridged: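 50 nM BLM preincubated 15 min at room temperature with compound in pH 8.0 Tris buffer containing 2.5 ug/ml poly(dI-dC); started with 200 nM TAMRA/BHQ-2 forked duplex and 2 mM ATP (final). Unwinding read as TAMRA fluorescence increase, two reads 2 h apart.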
Chain of RecQ-like DNA helicase BLM (Homo sapiens) (P54132 whole entry, looked up): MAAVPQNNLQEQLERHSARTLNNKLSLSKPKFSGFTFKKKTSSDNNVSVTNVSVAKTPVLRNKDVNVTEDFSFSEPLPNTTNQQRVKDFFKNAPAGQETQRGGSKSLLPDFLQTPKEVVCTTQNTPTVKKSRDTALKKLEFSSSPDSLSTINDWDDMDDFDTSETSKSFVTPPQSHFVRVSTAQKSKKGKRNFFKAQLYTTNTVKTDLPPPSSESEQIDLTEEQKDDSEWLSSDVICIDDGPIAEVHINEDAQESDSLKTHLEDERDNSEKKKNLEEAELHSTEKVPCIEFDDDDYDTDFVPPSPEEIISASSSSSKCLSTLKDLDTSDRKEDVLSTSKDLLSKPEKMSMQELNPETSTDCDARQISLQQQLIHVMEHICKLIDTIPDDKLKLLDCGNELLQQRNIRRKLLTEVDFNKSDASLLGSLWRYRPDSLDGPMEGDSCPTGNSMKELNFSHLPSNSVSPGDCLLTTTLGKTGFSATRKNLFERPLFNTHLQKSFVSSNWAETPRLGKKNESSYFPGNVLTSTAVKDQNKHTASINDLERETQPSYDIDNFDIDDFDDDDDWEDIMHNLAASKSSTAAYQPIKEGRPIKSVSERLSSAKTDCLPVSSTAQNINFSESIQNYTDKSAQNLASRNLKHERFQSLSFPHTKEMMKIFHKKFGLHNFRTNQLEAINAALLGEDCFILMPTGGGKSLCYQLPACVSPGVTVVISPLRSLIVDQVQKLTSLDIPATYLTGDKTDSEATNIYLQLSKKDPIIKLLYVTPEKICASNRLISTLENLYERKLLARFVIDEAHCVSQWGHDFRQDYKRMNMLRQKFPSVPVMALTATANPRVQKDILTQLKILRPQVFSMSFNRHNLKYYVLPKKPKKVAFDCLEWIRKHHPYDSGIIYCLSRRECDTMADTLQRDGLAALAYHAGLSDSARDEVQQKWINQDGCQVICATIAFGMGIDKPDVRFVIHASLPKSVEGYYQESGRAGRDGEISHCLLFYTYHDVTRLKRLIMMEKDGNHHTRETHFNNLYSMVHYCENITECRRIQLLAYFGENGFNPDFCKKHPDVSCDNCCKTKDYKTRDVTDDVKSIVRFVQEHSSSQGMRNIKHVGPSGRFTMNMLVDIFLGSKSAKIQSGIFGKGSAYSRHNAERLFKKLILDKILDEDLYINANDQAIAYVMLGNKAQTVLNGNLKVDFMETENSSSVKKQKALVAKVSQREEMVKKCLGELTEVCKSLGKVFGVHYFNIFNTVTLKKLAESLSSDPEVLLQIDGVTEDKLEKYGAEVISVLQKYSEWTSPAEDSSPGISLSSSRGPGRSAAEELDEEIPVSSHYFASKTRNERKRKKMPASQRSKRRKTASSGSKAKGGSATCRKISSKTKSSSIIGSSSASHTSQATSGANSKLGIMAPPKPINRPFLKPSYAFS

Where [21] appears, read: measured here: cell count channel max response.
Where [22] appears, read: measured here: lipid channel max response.

Drawing on PubChem BioAssay (NCATS), this text covers outcome, activity change, negative = inhibition and max response for 10 compounds.

Where “and” joins values, the source holds several entries; their conditions need not be identical. Equal entries are not always repeated. Records with an inconclusive call do not appear. Calls of active or inactive are those of the source. Unless noted, calls follow the shape of the dose curve; as a rule, active = well fitted curve in the direction sought with a large enough effect; inconclusive = small, poorly fitted or top-dose-only effect, or another doubt; inactive = no such curve, though single readings can be large; an effect the other way counts as inactive or inconclusive.

Chain of Alpha-galactosidase A (Homo sapiens) (P06280 whole entry, looked up): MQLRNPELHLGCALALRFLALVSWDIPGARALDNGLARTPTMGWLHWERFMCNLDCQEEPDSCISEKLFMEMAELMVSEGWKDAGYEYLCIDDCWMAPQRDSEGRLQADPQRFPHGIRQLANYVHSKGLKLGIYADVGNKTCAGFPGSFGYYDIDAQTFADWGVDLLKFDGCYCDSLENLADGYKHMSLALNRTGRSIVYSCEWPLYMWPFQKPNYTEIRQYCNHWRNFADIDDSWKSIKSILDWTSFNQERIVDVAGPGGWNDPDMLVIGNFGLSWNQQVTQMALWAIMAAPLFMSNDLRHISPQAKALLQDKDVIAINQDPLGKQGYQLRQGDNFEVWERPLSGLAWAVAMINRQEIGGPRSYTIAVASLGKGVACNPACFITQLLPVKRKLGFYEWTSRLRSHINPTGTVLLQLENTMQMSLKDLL
Chain of ATP-dependent DNA helicase Q1 (Homo sapiens) (P46063 whole entry, looked up): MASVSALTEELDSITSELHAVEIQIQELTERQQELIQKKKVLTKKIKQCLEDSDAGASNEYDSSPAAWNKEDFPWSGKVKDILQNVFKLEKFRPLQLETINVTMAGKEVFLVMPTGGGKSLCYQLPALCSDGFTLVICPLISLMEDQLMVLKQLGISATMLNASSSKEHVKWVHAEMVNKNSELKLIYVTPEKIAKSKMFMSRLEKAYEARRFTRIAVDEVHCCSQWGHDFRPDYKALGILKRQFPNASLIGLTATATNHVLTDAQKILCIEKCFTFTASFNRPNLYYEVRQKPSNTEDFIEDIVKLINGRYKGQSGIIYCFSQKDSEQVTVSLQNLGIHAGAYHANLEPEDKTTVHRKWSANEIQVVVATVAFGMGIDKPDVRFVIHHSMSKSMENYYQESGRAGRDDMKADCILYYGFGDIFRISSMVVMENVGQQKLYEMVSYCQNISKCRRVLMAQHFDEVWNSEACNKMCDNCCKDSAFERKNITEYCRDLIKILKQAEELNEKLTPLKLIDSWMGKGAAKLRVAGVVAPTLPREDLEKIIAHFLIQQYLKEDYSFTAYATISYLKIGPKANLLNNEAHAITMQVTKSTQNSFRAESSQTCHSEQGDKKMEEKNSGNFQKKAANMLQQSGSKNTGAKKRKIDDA

Turning to `C=Cc1ccccc1`, the compound was classed as inactive in assay [1], in assay [2], in [3], in [4] and in assay [5].
As to `CN(C)Cc1ccccc1`, the result in [6], in assay [7], in assay [1], in assay [2], in assay [3] and in [4] was inactive. In addition, in [5], the result was inactive.
`CCCCCCCCCCCCCCCC(=O)OC/C=C(C)/C=C/C=C(C)/C=C/C1=C(C)CCCC1(C)C`: the activity change, negative = inhibition in assay [8] was 3.99% (inactive). Also, the max response in [8] (setting [21]) came to 7.5%; in [8] (setting [22]), 14%.
For `NCCCC(=O)O`, the compound was called inactive in assay [9], in assay [10], in [11], in assay [12], in [13] and in assay [14]. Also, the result in assay [15], in assay [16], in [17], in [18] and in assay [19] was inactive. For the same compound, the activity change, negative = inhibition in assay [8] was -0.209% (inactive) and 6.45% (inactive) and 0.252% (inactive). The max response was -9.18% and 2.91% and -17.1% in assay [8] (setting [21]); -6.14% and 11.3% and -29.6% in assay [8] (setting [22]).
Turning to `CCCCCCCCCC(=O)O`, the call in [6], in assay [7], in assay [1], in [2], in assay [3] and in assay [4] was inactive. The outcome in assay [5] was inactive.
As to `O=C(O)CC(O)(CC(=O)O)C(=O)O`, the outcome in assay [6], in assay [7], in assay [2], in assay [3], in [4] and in assay [5] was inactive. Also, the activity change, negative = inhibition in assay [8] is -0.75% (inactive). Moreover, the values for the max response in assay [8] (setting [21]) and in assay [8] (setting [22]) were 14.5% and 16%, respectively.
For `Cc1ccc(OC[C@H](O)[C@H](C)NC(C)C)c2c1CCC2`, the result in [9] and in [10] was inactive. Also, the activity change, negative = inhibition in [8] was -0.878% (inactive). The values for the max response in [8] (setting [21]) and in [8] (setting [22]) were 5.72% and 7.78%, respectively.
As for `CN[C@H]1CC[C@@H](c2ccc(Cl)c(Cl)c2)c2ccccc21`, the call in [9], in assay [10], in assay [12], in [13], in [16] and in [20] was inactive.
As for `C1CNCCN1`, in assay [8], the activity change, negative = inhibition is 8.66% (inactive). The max response in [8] (setting [21]) worked out at 6.29%; in assay [8] (setting [22]), 18.5%.
As to `COC(C)=O`, the compound was called inactive in assay [6], in assay [7], in assay [1], in [2], in [3] and in assay [4]. Also, the compound was called inactive in assay [5].
